The source of these data is PubChem BioAssay (EPA / NIEHS).

Active and inactive are the calls of the source. The calls were made as follows: active = hit-call score of the fitted dose curve at least 0.9, where 1 is the maximum; inactive = score below 0.9.

Read-out in this assay: Glutathione S-transferase M3 (GSTM3), GSTM3 (gene 2947)
Nature of the assay: LTEA_HepaRG_GSTM3: Life Technologies and Expression Analysis (LTEA) Assay for Glutathione S-transferase M3 (GSTM3) using HepaRG (AID 2283501). The note with it: mRNA level, 48 h; actives raise or lower the signal. As to the method:
LTEA_HepaRG is a cell based, multiplexed-readout assay that uses HepaRG, a human liver cell line, with measurements taken at 48 hours after chemical dosing on a 96-well plate.LTEA_HepaRG_GSTM3 is one of 102 assay component(s) measured in the LTEA HepaRG cell culture assay. It is a marker of Oxidative Stress.Data from the assay component LTEA_HepaRG_GSTM3 was analyzed into 1 endpoint. This assay endpoint, LTEA_HepaRG_GSTM3, was analyzed with bidirectional fitting relative to DMSO as the negative control and baseline of activity. Using a type of inducible reporter, measures of mRNA induction for gain or loss-of-signal activity can be used to understand regulation of transcription factor activity. To generalize the intended target to other relatable targets, this assay endpoint is annotated to the transferase intended target family, where the subfamily is alkyl and aryl transferase.
A total of 1060 chemcials from the ToxCast library were tested in eight-point concentration-response experiments. Cell culture and cytotoxicity assays were conducted at Thermo Fisher Scientific's Custom Services facility (Madison, WI). A single lot of human HepaRG cells (Thermo Fisher Scientific, Frederick, MD) was used for the cell culture experiments. 96-well format collagen type I coated plates of human HepaRG cells were prepared using established methods. Briefly, cryopreserved HepaRG cells were thawed, plated at a density of approximately 100,000 cells/well in HepaRG Thaw, Plate, and General Purpose media (HPRG770, Thermo Fisher Scientific), and incubated for 48 hours. 0.5% DMSO was selected as vehicle control to balance the requisite need of DMSO in HepaRG cultures to maintain differentiation (for example, baseline metabolism, proportions of hepatocytes vs. cholangiocytes), while enabling further hepatic receptor pathway activation (for example, PXR and CAR) in response to chemical exposure. 48 hours after plating, the culture medium was replaced with HepaRG Serum-Free Incudtion Media. Cells were exposed to each test chemical in duplicate and maintained in CO2 incubators for another 48 hours. Chemical plates were thawed to room temperature and 200x concentrations of treatment groups were prepared. 8-point conentration-reponse curves were made with the highest exposure at 100 uM, followed by half-log dilutions, all in 0.5% DMSO. Each test plate contained variouse controls, induction positive controls (1mM phenobarbital), cytotoxicity positive controls ([…] aflatoxin B1), vehicle controls (0.5% DMSO), and total lysis controls (0.5% DMSO). Cell morphology images were taken using an Essen IncuCyte FLR automated microscope, with six 96-well plates imaged in about 24 minutes. Images were captured and exported and JPEG files. Spent culture media was transfered to black-well plates for the LDH assay, and remaining media was sorted at -80 C for later use. Cells were treated with RLT buffer and frozen until shipped for gene expression analysis. Total RNA was isolated from the cell suspension in 75 uL of Buffer RLT (Qiagen, Germantown, MD 20874) by Quintiles/Expression Analysis (Durham, NC) using a custom isolation procedure. Total RNA from each plate well was transferred to a preamplification plate. Fluidigm's 96.96 Dynamic ArrayTM (Fluidigm, Amsterdam, the Netherlands) technology was used for gene expression analyses by quantitative reverse transcription polymerase chain reaction (qRT-PCR, performed by Quintiles/Expression Analysis, Durham, NC)89. Standard TaqManTM Assays (Applied Biosystems/ThermoFisher Scientific, Foster City, CA) were used to assess the expression of 93 genes selected based on their selectivity and sensitivity to important hepatic receptors known to be modulated by environmental chemicals; importance in human hepatocyte functionality; and hepatotoxicity. […]
For `FC(F)C(F)(F)OCC(Cn1cncn1)c1ccc(Cl)cc1Cl` (stereo not given), the AC50 is 73.6 µM (active).

For `Cc1nn(-c2cc(NS(C)(=O)=O)c(Cl)cc2Cl)c(=O)n1C(F)F`, the result was inactive.

Consider `Cc1cc(C2CC2)nc(Nc2ccccc2)n1`, for which the result was inactive.

Consider `CCOP(=S)(OCC)Oc1cc(C)nc(C(C)C)n1`, for which the compound was classed as inactive.

Turning to `C#CC(C)(C)NC(=O)c1cc(Cl)cc(Cl)c1`, the outcome was inactive.

For `CCC(CC)Nc1c([N+](=O)[O-])cc(C)c(C)c1[N+](=O)[O-]`, the compound was called inactive.

`COc1cccc(C(=O)NN(C(=O)c2cc(C)cc(C)c2)C(C)(C)C)c1C`: the outcome was inactive.

As to `N#CSCSC#N`, the compound was classed as inactive.

For the compound `CCCCOC(=O)c1ccccc1C(=O)O`, the compound was called inactive.

Take `CSC1=N[C@@](C)(c2ccccc2)C(=O)N1Nc1ccccc1`: the AC50 was 76.6 µM (active).

For the compound `CCOP(=O)(OCC)Oc1cc(C)nc(C(C)C)n1`, the result was inactive.

For the compound `CCOP(=S)(OCC)SCCSCC`, the call was inactive.

Turning to `CCCSP(=O)(OCC)Oc1ccc(Br)cc1Cl` (stereo not given), the compound was called inactive.

As to `CCc1cnc(C2=NC(C)(C(C)C)C(=O)N2)c(C(=O)O)c1` (stereo not given), the compound was called inactive.

`O=C(O)c1cc(Oc2ccc(C(F)(F)F)cc2Cl)ccc1[N+](=O)[O-]`: the call was inactive.

Turning to `CCOC(=O)CC(SP(=O)(OC)OC)C(=O)OCC` (stereo not given), the result was inactive.

As for `CN1COCN(Cc2cnc(Cl)s2)C1=N[N+](=O)[O-]`, the compound was classed as inactive.

Consider `CCOP(=S)(Oc1cnc(C(C)(C)C)nc1)OC(C)C` (stereo not given), for which the outcome was inactive.

Take `CCOP(=S)(OCC)Oc1ccc([N+](=O)[O-])cc1`: the result was inactive.

In the case of `CCNc1nc(Cl)nc(NC(C)(C)C#N)n1`, the call was inactive.

For `O=[N+]([O-])c1cc(C(F)(F)F)c(Cl)c([N+](=O)[O-])c1Nc1ncc(C(F)(F)F)cc1Cl`, the result was inactive.

With `CN(C)C(=O)Nc1cccc(C(F)(F)F)c1`, the outcome was inactive.

In the case of `CC(C)[C@H](C(=O)O[C@H](C#N)c1cccc(Oc2ccccc2)c1)c1ccc(Cl)cc1`, the result was inactive.

For `Cc1ccn2nc(S(=O)(=O)Nc3c(F)cccc3F)nc2n1`, the outcome was inactive.

With `C=C(C)[C@H]1Cc2c(ccc3c2O[C@@H]2COc4cc(OC)c(OC)cc4[C@@H]2C3=O)O1`, the AC50 was 23.9 µM (active).

Consider `C#CCC1=C(C)C(OC(=O)C2C(C=C(C)C)C2(C)C)CC1=O` (stereo not given), for which the compound was called inactive.

Regarding `COP(=O)(OC)SCn1c(=O)oc2cc(Cl)cnc21`, the compound was classed as inactive.

With `CC(COc1ccc(Oc2ccccc2)cc1)Oc1ccccn1` (stereo not given), the result was inactive.

On to `CN(C)[C@@H]1C(=O)C(C(N)=O)=C(O)[C@@]2(O)C(=O)C3=C(O)c4c(O)cccc4[C@@](C)(O)[C@H]3[C@H](O)[C@@H]12`, for which the outcome was inactive.

As to `CCc1cccc(C)c1N(C(=O)CCl)C(C)COC` (stereo not given), the result was inactive.

As for `COP(=O)(OC)OC(Br)C(Cl)(Cl)Br` (stereo not given), the compound was classed as inactive.

Turning to `CCC(=NOC/C=C/Cl)C1=C(O)CC(C2CCOCC2)CC1=O` (stereo not given), the compound was called inactive.

Consider `CCc1cccc(CC)c1N(COC)C(=O)CCl`, for which the call was inactive.

As for `C[Si](Cn1cncn1)(c1ccc(F)cc1)c1ccc(F)cc1`, the AC50 is 74.9 µM (active).

Consider `CC1(C(=O)Nc2ccc(O)c(Cl)c2Cl)CCCCC1`, for which the result was inactive.

Take `CC(C)=CC1C(C(=O)OCN2C(=O)C3=C(CCCC3)C2=O)C1(C)C` (stereo not given): the compound was called inactive.

For the compound `CCOP(=S)(OCC)Oc1ccc2c(C)c(Cl)c(=O)oc2c1`, the compound was classed as inactive.

With `CCOC(=O)COc1cc(-c2nn(C)c(OC(F)F)c2Cl)c(F)cc1Cl`, the call was inactive.

Turning to `CCCOc1nn(C(=O)NS(=O)(=O)c2ccccc2C(=O)OC)c(=O)n1C`, the call was inactive.

Take `CCOP(=S)(OCC)OC(Cl)C(Cl)(Cl)Cl` (stereo not given): the outcome was inactive.
